Test results published in PubChem BioAssay (NCI).
This is part of a sample that, as a whole, favours compounds with a hit. Of some 79,000 tested, about 15% had one in any assay. A number with no mark means an inactive call. Calls of active or inactive are those of the source. Cut-off read from the data, not from the text of the source: active = growth inhibition above about 70%; inactive = the rest.

Key:
[1] = NCI Yeast Anticancer Drug Screen. Data for the rad50 strain (AID 155);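 note: 0% = growth of vehicle-only cultures of the same strain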; conditions: S. cerevisiae rad50 strain growth inhibition; at 50.0 µM; active compounds read high
How it was run: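 Readout: growth inhibition relative to vehicle-treated cultures. Compound exposure was carried out in a genetically defined yeast strain deficient in DNA damage repair.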

[2] = NCI Yeast Anticancer Drug Screen. Data for the mec2-1 strain (AID 157); conditions: S. cerevisiae mec2-1 strain, at 50.0 µM, active compounds read high
How it was run: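 Mutant yeast (mec2-1) grown with compound; growth inhibition relative to vehicle control reported.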

[3] = NCI Yeast Anticancer Drug Screen. Data for the sgs1 mgt1 strain (AID 161);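 note: 0% = growth of cultures given vehicle only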; conditions: S. cerevisiae sgs1 mgt1 strain, at 50.0 µM, active compounds read high
How it was run: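 Percent growth inhibition was derived by comparing compound-exposed mutant yeast with vehicle-exposed cultures. The strain carries alterations in DNA damage repair.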

[4] = NCI Yeast Anticancer Drug Screen. Data for the cln2 rad14 strain (AID 165);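 note: 0% = growth equal to vehicle treated cultures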; conditions: S. cerevisiae cln2 rad14 strain, at 50.0 µM, active compounds read high
How it was run: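 Readout is yeast growth inhibition versus vehicle-treated controls, using a strain with cln2 and rad14 alterations exposed to compound.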

[5] = NCI Yeast Anticancer Drug Screen. Data for the bub3 strain (AID 167); conditions: S. cerevisiae bub3 mutant strain, at 50.0 µM, active compounds read high
How it was run: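 Readout: yeast growth inhibition, expressed relative to vehicle-only wells. The test organism is a mutant strain from a panel with lesions in DNA repair or checkpoint genes.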

[6] = NCI Yeast Anticancer Drug Screen. Data for the mlh1 rad18 strain (AID 175); conditions: S. cerevisiae mlh1 rad18 strain growth inhibition; at 50.0 µM; active compounds read high
How it was run: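 Genetically defined yeast (DNA repair-deficient) exposed to compounds; growth inhibition determined relative to vehicle.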

Row | Structure (SMILES) | growth inhibition [1] | growth inhibition [2] | growth inhibition [3] | growth inhibition [4] | growth inhibition [5] | growth inhibition [6]
1 | O=C1/C(=C/c2ccc(Cl)cc2)COc2ccc(Br)cc21 | 26.1% | 4.85% | -5.1% | 6.7% | 1.8% | -2.45%
2 | COC(=O)CCCc1c[nH]c2ccccc12 | 7.2% | -9.8% | -3.9% | -0.95% | 14.2% | -1.05%
3 | COc1ccc(C(C)=O)c(O)c1 | -10.4% | -15.2% | -10.2% | -3.7% | 3.2% | 5.2%
4 | O=P(O)(CP(=O)(c1ccccc1)c1ccccc1)c1ccccc1 | 15.3% | 7.25% | 15.9% | 16.2% | 5.9% | 10.9%
5 | COc1ccccc1Nc1n[nH]c(=S)s1 | 11.5% | -5.9% | 58.5% | 16.9% | 14.1% | 5.05%
6 | C=CCc1cc(OC)c(O)c(C(=O)OCC)c1 | -2.35% | -12.8% | -3.25% | 1.3% | 7.65% | -2.15%
7 | COc1cnc2cc(C(=O)O)c3ccccc3c2c1 | 40.5% | 9.7% | 13.2% | 23.1% | -1.15% | 29.1%
8 | COc1cc(CNCCO)cc(OC)c1 | 22.2% | 8.8% | -1.35% | -15.1% | 19.6% | 13%
9 | CCCCNC(N)=O | -21.1% | -36.1% | -21.9% | -37.9% | -2.2% | -9.25%
10 | CCOC(=O)C(NC(=O)c1cccc(Cl)c1)(N1CCN(c2cc3c(cc2F)c(=O)c(C(=O)O)cn3CC)CC1)C(F)(F)F (configuration not stated) | -7.7% | -39.5% | -18.3% | 4.45% | -16.8% | -23.6%
11 | CCCCCCCCNC(=O)/C(=C\c1ccc(/C=C(/NC(=O)c2ccccc2)C(=O)NCCCCCCCC)cc1)NC(=O)c1ccccc1 | -14% | -23.4% | -20.4% | 11.7% | -17.9% | -4%
12 | CC(=O)OCC(OC(C)=O)C(OC(C)=O)C(OC(C)=O)C(O)CO (configuration not stated) | -0.55% | 18.8% | 15.4% | -6% | 24.6% | -4.45%
13 | CCN(CC)CCn1ncc2ccc3c(c(=O)c4cccnc4n3CCN(CC)CC)c21 | 9% | 16.8% | 13.2% | 27.8% | 11.6% | 10.9%
14 | CN(C)c1ccc(Cc2c[nH]c3ccccc3c2=O)cc1 | 8.4% | 12.8% | 18.8% | 12.2% | 25.1% | 9.65%
15 | COC(=O)CCC(CCC(=O)OC)([N+](=O)[O-])[N+](=O)[O-] | 0.4% | -1.95% | 4.5% | -55.6% | 10.7% | 3.3%
16 | CNCC(OC(C)C)c1ccc(O)c(O)c1 (configuration not stated) | -3.3% | -2.85% | -0.05% | -36.4% | -19.2% | 16.2%
17 | NC(=S)N/N=C/c1ccc2c(c1)OCO2 | 1.55% | 25.8% | 9% | 47.4% | 22.9% | 13.1%
18 | CC(CO)CCNc1ncnc2c1ncn2CCC#N (configuration not stated) | -9.3% | 10.1% | -46.5% | -19.9% | 6.95% | -13.4%
19 | COC(=O)C1OC(O[C@H]2CC[C@]3(C)[C@H]4CC=C5[C@@H]6CC(C)(C)CC[C@]6(C(=O)OC6OCC(O)C(O)C6OC6OC(C)C(OC7OCC(OC8OCC(O)C(O)C8O)C(O)C7O)C(O)C6O)[C@H](O)C[C@@]5(C)[C@]4(C)CC[C@H]3C2(C)C)C(O)C(O)C1O (some centres not stated) | 26.3% | 17% | 10.3% | 11.9% | 42.6% | 32.2%

Row | Structure (SMILES) | growth inhibition [1] | growth inhibition [2] | growth inhibition [3] | growth inhibition [4] | growth inhibition [5] | growth inhibition [6]
20 | Cc1c2ccccc2c(CN2CC(O)CC2C(=O)O)c2ccccc12 (configuration not stated) | 70.6% (active) | 33.2% | 63% | 78.5% (active) | 51.8% | 93.8% (active)
21 | O=CN/C=C/c1ccccc1O | -5% | 1.8% | 4.1% | 6.95% | 12.1% | -4.6%
22 | CN(C)CCNc1cccc2oc3ccc(O)cc3c(=O)c12 | 8.2% | -4.95% | 9.55% | -2.3% | -4.95% | 7.4%
23 | O.[Cl][Co]([Cl])[Cl].c1c[nH]cn1.c1c[nH]cn1 | -0.85% | -5.6% | 15% | 1.95% | 8.4% | -2.7%
24 | c1cc2c3c(c1)ccc1cccc(c13)CC2 | 4.45% | -34.1% | 3.3% | 1.5% | -22.8% | 13.9%
25 | CCOC(=O)c1[nH]n(-c2ccccc2)c(=O)c1C=NC(C)=S | -32.2% | -25.6% | -16.6% | 7.1% | -12% | -18.9%
26 | Cc1ccc(C2OC2C(=O)c2ccccc2)cc1 (configuration not stated) | 0.05% | 0.25% | -19.5% | -48.5% | -36% | 5.85%
27 | Nc1cc(S(=O)(=O)O)cc2cccc(S(=O)(=O)O)c12 | 7% | -7.7% | 0.35% | -20.6% | 25.2% | 30.8%
28 | COc1ccc(-c2cc(-c3ccccc3)c(-c3ccccc3)nn2)cc1CN1CCOCC1 | 2.65% | -29.2% | -17.1% | 10.7% | -5.05% | -7.85%
29 | O=C(Nc1nc2ncn(CCNCCn3cnc4nc(NC(=O)c5ccccc5)[nH]c(=O)c43)c2c(=O)[nH]1)c1ccccc1 | -10.2% | 14.1% | 17.5% | 25.9% | 16.8% | 17%
30 | O=C(O)c1ccccc1C(=O)CCC(=O)c1ccccc1C(=O)O | -43.5% | -6.75% | 14.3% | -8.95% | -0.05% | 1.25%
31 | O=C1C2=Cc3ccccc3OC2(O)Oc2ccc(O)cc21 (configuration not stated) | 8.5% | 6.75% | -6.05% | -2% | -38.6% | -33.5%
32 | CCC1(c2ccccc2)CCCC/C1=N/NC(N)=O (configuration not stated) | 2.55% | -16.6% | -0.8% | 2.2% | -6.05% | -8.7%
33 | Cc1cc2ccccc2c[n+]1CC(=O)CC([O-])(C(F)(F)F)C(F)(F)F | 2.85% | 3.25% | -5.65% | 4.1% | 16.4% | -14.9%
34 | CC1OCOC1C1OCOCC1OC(=O)c1ccccc1 (configuration not stated) | -5.6% | -5.5% | -15.2% | -14.8% | 25.2% | -5%
35 | N#Cc1cnn2ccn(C3OC(CO)C(O)C3O)c12 (configuration not stated) | -42.8% | -14.2% | -18.9% | -22.6% | -5.45% | 14.9%
36 | FC(F)(F)c1cccc(NC(=S)SCc2ccc(Cl)c(Cl)c2)c1 | 98.3% (active) | 98.8% (active) | 98.8% (active) | 99.1% (active) | 98% (active) | 98.2% (active)
37 | CC(/C=C/C=C(\C)C(=O)O)=C\C=C\C=C(C)\C=C\C=C(/C)C(=O)O | -0.8% | -21% | 3.7% | 6.6% | -9.05% | 17.9%
